A selection: hits, their analogues and other compounds. The true share with any hit is near 2.4%.
D2 ag-1 – activates the human D2 dopamine receptor. P14416. activation, % at 2 µM. HEK293 T-REx D2 cells, calcium flux agonist mode. 340,000 compounds, 0.53% hits;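 active = activation over 3 SD above normal in the single-dose calcium agonist read, cut at about 30% in these data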; note: 0% is about no effect
Target sequence (P14416 whole entry, looked up): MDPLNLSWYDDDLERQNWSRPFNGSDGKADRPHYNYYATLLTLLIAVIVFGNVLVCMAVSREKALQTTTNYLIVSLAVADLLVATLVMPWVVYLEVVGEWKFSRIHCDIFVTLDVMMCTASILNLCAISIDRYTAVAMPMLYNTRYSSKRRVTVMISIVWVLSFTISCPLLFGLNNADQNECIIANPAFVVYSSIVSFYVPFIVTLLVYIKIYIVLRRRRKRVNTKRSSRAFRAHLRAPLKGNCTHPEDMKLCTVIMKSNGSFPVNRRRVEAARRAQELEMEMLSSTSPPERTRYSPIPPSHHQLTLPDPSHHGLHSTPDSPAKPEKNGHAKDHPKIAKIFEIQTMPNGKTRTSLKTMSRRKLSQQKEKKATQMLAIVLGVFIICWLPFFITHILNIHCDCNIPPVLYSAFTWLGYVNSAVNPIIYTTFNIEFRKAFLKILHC
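HEK293 Trex D2 cells, tetracycline-induced, o/n 30 C 5% CO2; no-wash Ca dye, RT 30–90 min; 10-cycle baseline, 23 nl cpd added, kinetic Ca read 180 s; agonist hits = positive Ca response.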
D2 ag-2 – agonists of human D2 dopamine receptor (beta-arrestin) | P14416 | DiscoveRx PathHunter D2 beta-arrestin, luminescence, 90 min; 100% = 57 uM dopamine signal | activation, % (test concentration not listed) | 360,000 compounds, 0.084% hits | AID 624465; in the data active = activation above about 40%
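Agonist mode: compounds alone added to overnight-plated D2 PathHunter cells for 90 min at 37 C, with 57 uM final dopamine (EC100) defining full response. Beta-arrestin recruitment detected by chemiluminescent reagent, read after 1 h at ambient temperature.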
D2 antagonist – antagonists of human D2 dopamine receptor. HEK293 TREx D2 cells, calcium flux, dopamine EC80. AID 485344. P14416. inhibition, % at 10 µM. 340,000 compounds, 2% hits; in the data active = inhibition above about 30%; inactive = below that, where a call was filed; note: 0% is about no effect
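Compounds are added to dye-loaded, induced HEK293 T-REx cells coupled to calcium release via D2; after a 3 min kinetic read an EC80 dopamine stimulus is given and fluorescence is recorded for 3 more min.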
D2 PAM-1 – positively modulates the human D2 dopamine receptor allosterically | P14416 | HEK293 T-REx D2, calcium flux, EC20 dopamine potentiation | potentiation, % at 10 µM | 340,000 compounds, 0.34% hits;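 active = potentiation over 3 SD above the plate norm, cut at about 30% in these data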; note: 0% is about no effect
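Tetracycline-induced Hek293 Trex D2 cells, force-coupled to calcium, loaded with no-wash calcium dye. Compound added with 180 s kinetic read for agonism, then EC20 dopamine and a further 180 s read for potentiation.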
D2 PAM-2 – positive allosteric modulators of human D2 dopamine receptor; P14416; DiscoveRx D2 beta-arrestin cells, luminescence, 90 min; 100% = 57 uM dopamine signal; potentiation, % (no concentration beside the values); 360,000 compounds, 0.23% hits; AID 624464; in the data active = potentiation above about 50%
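PathHunter beta-arrestin assay in DiscoveRx D2 cells. Compounds were added with an EC20 of dopamine (50 nM final) for 90 min at 37 deg C. Luminescence was read 1 h after detection reagent, with 57 uM dopamine as the EC100 control.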
* marks the source's active call; other numbers are inactive results; nt = no result given.

SMILES	D2 ag-1	D2 ag-2	D2 antagonist	D2 PAM-1	D2 PAM-2
COc1ccc(N2C(=O)CSC23CCCCC3)cc1	0	-1	33*	11	-2
O=C(CCC1N=C2c3ccccc3N=C(SCc3ccccc3F)N2C1=O)NCc1ccccc1 (centres undefined)	0	nt	nt	6	nt
CC(=O)N1c2ccccc2C(C)CC12CCCCC2 (centres undefined)	1	-6	12	0	-22
CCOc1ccc(NC(=O)CN(C)Cc2cc(=O)n3c(-c4ccccc4)csc3n2)cc1OCC	1	-3	41*	4	-4
CCc1ccc(-c2cc(C)no2)cc1S(=O)(=O)N1CCN(c2ccc(F)cc2)CC1	1	-1	36*	-9	-13
NC(=O)CCCCC(=O)OCCCc1cccs1	-1	3	0	31*	-1
CC(=O)N(Cc1ccco1)C1(C(=O)NC2CCCCC2)CCCCC1	nt	-3	nt	nt	-6
O=C(Cn1cccc1C(=O)c1ccccc1)NCCCN1CCOCC1	1	-1	4	-6	-21
Cc1ccc(N2CCN(C(=O)c3c(C)oc4nc(C)nc(N5CCCC5)c34)CC2)c(C)c1	1	nt	nt	4	nt
O=C(Nc1cnn(Cc2c(Cl)cccc2Cl)c1)C(c1ccccc1)c1ccccc1	0	-1	16	33*	1
CCc1nnc(SCC(=O)Nc2ccc(Cl)cc2F)c2cc3occc3n12	0	nt	nt	3	nt
CC(C(=O)Nc1ccc(OCc2ccccc2)cc1)N1CCCC1 (centres undefined)	0	3	7	-2	1
Cn1c(SCc2ccc(F)cc2)nnc1-c1cnccn1	-1	-1	-4	-1	-6
COc1ccc(S(=O)(=O)N2CCN(c3ccccc3)CC2)cc1OC	nt	2	nt	nt	7
O=C(CSc1nc(N2CCOCC2)nc(N2CCOCC2)n1)Nc1ccc(Cl)cc1Cl	1	-5	33*	1	-7
CCOc1ccc(C(=O)NCC(=O)OCc2c(C)noc2C)cc1OCC	2	-2	37*	-4	-16
O=C(c1cccnc1)N1CCN(Cc2cccc(F)c2)CC1	1	2	13	6	-7
CSC1=NSC2=NC(=O)/C(=C/c3coc4ccccc4c3=O)C(=N)N12	55*	1	-13	13	-7
CC(=O)Nc1ccc(NC(=O)C(C)OC(=O)CCC2CCCC2)cc1 (centres undefined)	1	-3	30*	-3	6
O=C(N/N=C/c1cccc(Oc2ccc([N+](=O)[O-])cc2[N+](=O)[O-])c1)c1cncc(Br)c1	-1	7	5	23	85*
O=C(CCCn1cnc([N+](=O)[O-])n1)Nc1cccc(O)c1	2	1	35*	6	4
C#CC(C)(CC)NC(=O)Cn1nnc(-c2ccc(OCc3ccccc3F)cc2)n1 (centres undefined)	1	nt	nt	17	nt
COc1cccc(NC(=O)c2csc3c2CCCCC3)c1	2	nt	nt	-2	nt
O=C(N1CCCCCC1)N1CCN(S(=O)(=O)c2ccccc2)CC1	1	1	15	3	-2
Cc1ccc(CN2CCC(C(=O)NCCC(C)C)CC2)o1	0	-2	30*	-4	-30
SMILES	D2 ag-1	D2 ag-2	D2 antagonist	D2 PAM-1	D2 PAM-2
O=C1CC(c2ccccc2)CC(=NCCO)/C1=C(\O)CCCN1C(=O)c2ccccc2C1=O (centres undefined)	0	1	2	51*	0
c1ccc(Cn2c[n+](Cc3ccccc3)cn2)cc1	1	-3	43*	-6	-5
O=C(CN1CCN(c2ccccc2F)CC1)Nc1ccc2c(c1)CCC2	-1	4	69*	-22	-1
CCOC(=O)c1cc(-c2ccc(C)o2)n[nH]1	-1	0	30*	-15	-10
CC(C)c1ccc(NC(=O)CN2C(=O)COc3ccc(S(=O)(=O)N4CCCCCC4)cc32)cc1	1	nt	nt	2	nt
O=C(CC1NCCNC1=O)Nc1ccccc1F (centres undefined)	nt	nt	nt	17	nt
Cc1nn2c(=O)cc(COC(=O)c3ccc(NC(=O)c4ccc(C(C)(C)C)cc4)cc3)nc2s1	1	nt	nt	0	nt
CC1=NN(Cc2ccccc2)C(=O)/C1=C\c1ccc(N(C)C)cc1	-1	-2	-5	-6	0
CC1CC(C)CN(S(=O)(=O)c2ccc(NC(=O)C3CSC4(C)CCC(=O)N34)cc2)C1 (centres undefined)	0	-3	-11	30*	-1
CCOC(=O)c1cnc(N2CCN(c3ccc(C)cc3C)CC2)c2ccccc12	0	nt	nt	18	nt
COc1cc(C)c(S(=O)(=O)NCc2ccc3c(c2)OCO3)cc1C	0	-3	32*	-19	-8
CC1CCN(S(=O)(=O)c2ccc3ncn(CC(=O)N4CCN(C)CC4)c(=O)c3c2)CC1	0	-5	48*	12	-4
CCC(Cc1ccccc1)NC(=O)CN(C)S(=O)(=O)c1ccc2c(c1)c(=O)n(C)c(=O)n2C (centres undefined)	0	-1	23	52*	-7
Cc1csc(Sc2ccc([N+](=O)[O-])cc2C(=O)OCC(=O)NC2CCCC(C)C2C)n1 (centres undefined)	-1	-1	-14	14	1
Cc1ccccc1N=Cc1cc2c(cc1O)OC(N)=C(C#N)C2c1ccccc1 (centres undefined)	0	1	33*	-1	-15
CC(C)=C(C#N)c1nc2ccccc2s1	1	-4	-24	-3	-1
CCOc1ccc(NC(=O)CN2C(=O)c3ccccc3Sc3ccc(C(=O)OC)cc32)cc1	-1	nt	nt	9	nt
CN1CCN(CCCNC(=O)c2cn(C)c3ccc(S(=O)(=O)N(C)C)cc3c2=O)CC1	1	-1	-12	8	-4
CCOC(=O)/C(=C\C=C1/Sc2ccccc2N1CC)C(C)=O	nt	4	nt	nt	-8
CC(C)[C@H]1CN=C2N(C[C@H](C)NC(=O)CCC3CCCCC3)[C@H](Cc3ccc(O)cc3)CN21	0	1	77*	-23	-24
COc1ccc(OC)c([N+](=O)[O-])c1C(N)=O	0	8	7	-8	50*
COc1ccc(NC(=O)C(c2ccc(C)cc2)N(C)C(=O)CNC(C)=O)cc1 (centres undefined)	-1	1	5	-5	-4
CC1(C)CC(=O)C2=C(C1)OC(N)=C(C#N)C21CCN(Cc2ccccc2)CC1	3	2	-16	7	-22
Cc1cc(C(=O)NNC(=S)NC(C)c2ccccc2)c2ccccc2n1 (centres undefined)	-1	-13	45*	5	-41
O=C(Nc1ccc(F)cc1)c1cccc(N2CCCS2(=O)=O)c1	-1	nt	nt	-1	nt

Screens (PubChem BioAssay)
